Measurements reported in PubChem BioAssay (EPA / NIEHS).
Records with an inconclusive call do not appear. Active and inactive are the calls of the source. How the source made its calls, unless noted: active means hit-call score of the fitted dose curve at least 0.9, where 1 is the maximum; inactive means score below 0.9.

What was measured:
[1] = target: Paired box protein Pax-6 (Homo sapiens) (UniProt P26367); experiment: ATG_Pax6_CIS: Attagene CIS-FACTORIAL HepG2 Assay for human Paired Box 6 (PAX6) (AID 2282956); details: HepG2 CIS-FACTORIAL PAX6 reporter transcription, RNA readout; actives raise or lower the signal
Paired box protein Pax-6 (Homo sapiens), sequence (P26367 whole entry, looked up): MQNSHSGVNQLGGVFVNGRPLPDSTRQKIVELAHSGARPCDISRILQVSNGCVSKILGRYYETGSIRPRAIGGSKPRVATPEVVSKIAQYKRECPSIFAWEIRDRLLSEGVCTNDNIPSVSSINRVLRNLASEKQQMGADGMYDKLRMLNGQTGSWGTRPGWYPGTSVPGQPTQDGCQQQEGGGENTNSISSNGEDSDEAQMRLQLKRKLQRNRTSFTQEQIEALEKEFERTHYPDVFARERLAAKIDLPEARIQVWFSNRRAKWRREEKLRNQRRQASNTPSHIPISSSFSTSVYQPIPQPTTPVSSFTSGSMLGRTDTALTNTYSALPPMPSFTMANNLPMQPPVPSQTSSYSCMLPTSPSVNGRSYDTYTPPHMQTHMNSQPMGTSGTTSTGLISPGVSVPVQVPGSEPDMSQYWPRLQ
Method in brief: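 Read-out is reporter transcript level, measured by RT-PCR with fluorescent primer extension and capillary electrophoresis after 24 h dosing of transfected HepG2 cells. Activity in either direction fitted relative to DMSO control.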

[2] = ATG_RORE_CIS: Attagene CIS-FACTORIAL HepG2 Assay for human RAR-related Orphan Receptor Element (RORE) (AID 2282959); details: HepG2 Attagene cis-factorial RORE reporter, mRNA; actives raise or lower the signal
Method in brief: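 Multiplexed reporter assay measuring mRNA induction from a cis promoter element in transiently transfected HepG2 cells after 24 h treatment. Detection via RT-PCR and capillary electrophoresis fluorescence; DMSO serves as baseline.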

[3] = ATG_Sox_CIS: Attagene CIS-FACTORIAL HepG2 Assay for human SRY-box transcription factor (SOX) (AID 2282960); details: HepG2 Attagene cis-factorial SOX reporter, mRNA; actives raise or lower the signal
Method in brief: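 Cells were transfected with reporter constructs under cis-regulatory promoters, then exposed to chemicals for 24 h. Reporter transcripts were quantified by fluorescence after RT-PCR and capillary electrophoresis; activity was fitted in both directions against DMSO.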

[4] = target: Transcription factor Sp1 (Homo sapiens) (UniProt P08047); experiment: ATG_Sp1_CIS: Attagene CIS-FACTORIAL HepG2 Assay for human Specificity Protein 1 (Sp1) (AID 2282961); details: HepG2 Sp1 cis-reporter transcription, actives raise or lower the signal
Transcription factor Sp1 (Homo sapiens), sequence (P08047 whole entry, looked up): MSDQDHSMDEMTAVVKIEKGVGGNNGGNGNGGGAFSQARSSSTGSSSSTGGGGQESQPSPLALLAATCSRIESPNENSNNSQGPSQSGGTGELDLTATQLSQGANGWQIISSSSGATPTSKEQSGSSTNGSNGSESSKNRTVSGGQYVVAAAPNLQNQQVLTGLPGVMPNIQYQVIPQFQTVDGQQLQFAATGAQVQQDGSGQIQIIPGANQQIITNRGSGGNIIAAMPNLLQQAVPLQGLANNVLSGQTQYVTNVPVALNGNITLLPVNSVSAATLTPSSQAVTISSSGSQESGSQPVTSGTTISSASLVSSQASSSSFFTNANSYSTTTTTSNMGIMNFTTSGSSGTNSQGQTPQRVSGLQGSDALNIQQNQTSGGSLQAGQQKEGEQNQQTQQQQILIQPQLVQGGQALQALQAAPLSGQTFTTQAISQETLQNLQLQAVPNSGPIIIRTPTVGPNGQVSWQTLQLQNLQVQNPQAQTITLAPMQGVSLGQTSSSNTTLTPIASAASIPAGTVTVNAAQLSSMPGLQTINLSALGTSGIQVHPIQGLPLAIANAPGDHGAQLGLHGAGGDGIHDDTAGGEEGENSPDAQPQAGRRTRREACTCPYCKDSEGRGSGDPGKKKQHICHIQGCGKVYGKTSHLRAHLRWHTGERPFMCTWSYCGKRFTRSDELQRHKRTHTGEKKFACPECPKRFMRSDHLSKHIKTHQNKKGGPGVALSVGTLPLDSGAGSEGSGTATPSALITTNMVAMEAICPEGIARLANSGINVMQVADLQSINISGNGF
Method in brief: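 Measures mRNA induction of an Sp1-linked reporter in HepG2 cells 24 h post-dosing. Multiplexed reporters read by RT-PCR and capillary electrophoresis; DMSO serves as negative control and baseline.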

[5] = ATG_SREBP_CIS: Attagene CIS-FACTORIAL HepG2 Assay for human Sterol Regulatory Element Binding (SREBP) (AID 2282962); details: HepG2 Attagene cis-factorial SREBP reporter, mRNA; actives raise or lower the signal
Method in brief: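 Endogenous SREBP activity read as cis-element-driven reporter transcript in transiently transfected HepG2, 24 h post-dosing; quantified via RT-PCR plus capillary electrophoresis of fluorescent fragments. Gain or loss of signal fitted relative to DMSO baseline.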

[6] = target: Signal transducer and activator of transcription 3 (Homo sapiens) (UniProt P40763); experiment: ATG_STAT3_CIS: Attagene CIS-FACTORIAL HepG2 Assay for human Signal Transducer and Activator of Transcription 3 (STAT3) (AID 2282963); details: HepG2, Attagene cis-factorial STAT3 reporter transcription; actives raise or lower the signal
Signal transducer and activator of transcription 3 (Homo sapiens), sequence (P40763 whole entry, looked up): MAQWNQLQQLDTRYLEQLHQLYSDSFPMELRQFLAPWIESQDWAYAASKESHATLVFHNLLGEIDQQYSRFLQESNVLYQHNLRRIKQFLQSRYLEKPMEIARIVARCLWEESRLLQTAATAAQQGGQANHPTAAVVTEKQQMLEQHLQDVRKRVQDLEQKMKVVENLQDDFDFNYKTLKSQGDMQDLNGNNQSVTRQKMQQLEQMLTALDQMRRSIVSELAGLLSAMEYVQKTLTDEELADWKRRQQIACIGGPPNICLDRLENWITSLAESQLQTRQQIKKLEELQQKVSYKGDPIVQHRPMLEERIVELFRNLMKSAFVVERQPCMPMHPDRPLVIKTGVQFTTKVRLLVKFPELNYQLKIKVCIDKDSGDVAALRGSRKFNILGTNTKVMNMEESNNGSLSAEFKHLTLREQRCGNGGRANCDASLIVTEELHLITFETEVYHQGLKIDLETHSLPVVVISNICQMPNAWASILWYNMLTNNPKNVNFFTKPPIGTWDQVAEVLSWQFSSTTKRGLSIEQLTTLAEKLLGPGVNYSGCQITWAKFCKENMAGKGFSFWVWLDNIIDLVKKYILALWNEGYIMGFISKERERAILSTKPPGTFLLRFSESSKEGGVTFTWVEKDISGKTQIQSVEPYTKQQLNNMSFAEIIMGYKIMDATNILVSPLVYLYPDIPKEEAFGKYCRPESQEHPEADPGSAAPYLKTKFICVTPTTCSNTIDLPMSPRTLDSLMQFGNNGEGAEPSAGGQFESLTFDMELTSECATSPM
Method in brief: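 Uses human liver HepG2 transiently carrying cis-regulated reporter transcription units. Following 24 h dosing, reporter mRNA induction was detected by RT-PCR and capillary electrophoresis, analysed bidirectionally versus DMSO.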

[7] = ATG_TA_CIS: Attagene CIS-FACTORIAL HepG2 Assay for human TA Basal Promoter (AID 2282964); details: HepG2 Attagene CIS-factorial TA basal promoter reporter; actives raise or lower the signal
Method in brief: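 HepG2 cells transiently transfected with multiplexed cis-promoter reporter units, dosed 24 h. Reporter mRNA measured by RT-PCR, 6-FAM labelling, HpaI digestion and capillary electrophoresis; bidirectional fit versus DMSO baseline, serving as background control.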

[8] = ATG_TCF_b_cat_CIS: Attagene CIS-FACTORIAL HepG2 Assay for human T-Cell-Factor with beta-catenin (TCF/b-cat) (AID 2282965); details: HepG2 TCF/beta-catenin cis-reporter transcription, actives raise or lower the signal
Method in brief: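 Using capillary electrophoresis as the read-out, labelled reporter cDNA fragments from transiently transfected HepG2 were sized and quantified. Exposure lasted 24 hours; activity in either direction was referenced to DMSO.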

[9] = ATG_TAL_CIS: Attagene CIS-FACTORIAL HepG2 Assay for human TAL Basal Promoter (AID 2282966); details: HepG2 Attagene cis-factorial TAL promoter reporter; actives raise or lower the signal;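 further: background control endpoint measuring basal TAL promoter reporter mRNA not a specific factor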
Method in brief: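 Basal-promoter background-control endpoint from a multiplexed HepG2 reporter panel. Cells were exposed 24 h, then reporter mRNA was read by RT-PCR/CE fluorescence and fitted in both directions relative to DMSO.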

[10] = target: Estrogen receptor (Homo sapiens) (UniProt P03372); experiment: ATG_ERa_TRANS: Attagene TRANS-FACTORIAL HepG2 Assay for human Estrogen Receptor alpha (ERa) (AID 2282970; active means hit-call score of the fitted dose curve at least 0.9, where 1 is the maximum); details: HepG2 Attagene TRANS ERa GAL4 reporter, mRNA
Estrogen receptor (Homo sapiens), sequence (P03372 whole entry, looked up, the tested form may be a part): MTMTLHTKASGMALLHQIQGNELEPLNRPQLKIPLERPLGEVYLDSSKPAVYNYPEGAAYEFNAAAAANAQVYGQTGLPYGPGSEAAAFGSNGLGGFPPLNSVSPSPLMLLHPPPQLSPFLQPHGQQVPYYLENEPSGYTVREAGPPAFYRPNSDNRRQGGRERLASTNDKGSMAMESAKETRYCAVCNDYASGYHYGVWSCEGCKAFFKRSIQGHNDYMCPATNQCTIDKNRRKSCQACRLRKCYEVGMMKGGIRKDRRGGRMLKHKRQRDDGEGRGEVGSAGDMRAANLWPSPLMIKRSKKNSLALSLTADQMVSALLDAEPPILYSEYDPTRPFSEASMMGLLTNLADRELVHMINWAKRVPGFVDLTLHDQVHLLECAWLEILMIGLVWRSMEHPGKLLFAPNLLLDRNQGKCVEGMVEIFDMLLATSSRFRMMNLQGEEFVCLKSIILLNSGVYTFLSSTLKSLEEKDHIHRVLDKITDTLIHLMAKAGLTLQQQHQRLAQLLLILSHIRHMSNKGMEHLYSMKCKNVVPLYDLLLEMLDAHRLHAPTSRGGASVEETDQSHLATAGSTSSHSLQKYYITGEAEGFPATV
Method in brief: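 Gal4-fusion ERa transactivation, measured as reporter transcript level in transiently transfected HepG2 cells. Exposure 24 h; RT-PCR plus capillary electrophoresis with fluorescence detection.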

[11] = target: X-box-binding protein 1 (Homo sapiens) (UniProt P17861); experiment: ATG_Xbp1_CIS: Attagene CIS-FACTORIAL HepG2 Assay for human X-box Binding Protein 1 (XBP1) (AID 2282972); details: HepG2 XBP1 cis-element reporter, Attagene multiplex; actives raise or lower the signal
X-box-binding protein 1 (Homo sapiens), sequence (P17861 whole entry, looked up): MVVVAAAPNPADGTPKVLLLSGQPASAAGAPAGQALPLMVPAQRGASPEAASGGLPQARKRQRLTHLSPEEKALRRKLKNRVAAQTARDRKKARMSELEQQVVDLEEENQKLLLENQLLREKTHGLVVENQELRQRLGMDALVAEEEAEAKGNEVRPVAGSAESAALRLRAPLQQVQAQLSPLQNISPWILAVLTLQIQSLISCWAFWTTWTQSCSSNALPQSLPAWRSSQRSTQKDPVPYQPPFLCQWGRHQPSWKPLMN
Method in brief: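 Reporter transcripts were quantified by RT-PCR with fluorescent primer extension and capillary electrophoresis after 24 h chemical exposure. Cells: transiently transfected HepG2 carrying cis-regulated reporter constructs; data fitted bidirectionally relative to DMSO.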

[12] = ATG_M_19_TRANS: Attagene TRANS-FACTORIAL HepG2 Assay for M19 Transcription Factor (Internal Marker) (AID 2282974; active means hit-call score of the fitted dose curve at least 0.9, where 1 is the maximum); details: HepG2 Attagene TRANS-FACTORIAL M19 internal marker reporter
Method in brief: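 After transfection of HepG2 with GAL4-UAS-driven reporter constructs, cells are dosed for 24 h. Total RNA is reverse-transcribed, reporter sequences PCR-amplified and labelled, then HpaI-digested and sized by capillary electrophoresis.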

[13] = ATG_PXRE_CIS: Attagene CIS-FACTORIAL HepG2 Assay for human Pregnane X Receptor Element (PXRE) (AID 2282957); details: HepG2 Attagene CIS-FACTORIAL PXRE reporter, mRNA; actives raise or lower the signal
Method in brief: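 After a 24 h chemical incubation, total RNA from transfected HepG2 cells was reverse-transcribed and reporter cDNA amplified, FAM-labeled, HpaI-digested and sized by capillary electrophoresis. DMSO served as baseline for bidirectional curve fitting.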

[14] = ATG_TGFb_CIS: Attagene CIS-FACTORIAL HepG2 Assay for human Transforming Growth Factor (TGF) (AID 2282967); details: HepG2 Attagene CIS TGFb reporter, mRNA transcription; actives raise or lower the signal
Method in brief: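 HepG2 cells transiently transfected with cis-promoter-driven multiplexed reporter units; 24 h compound exposure. Reporter mRNA measured by RT-PCR, 6-FAM labeling, HpaI digestion and capillary electrophoresis; bidirectional fit versus DMSO baseline.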

[15] = target: Steroid hormone receptor ERR1 (Homo sapiens) (UniProt P11474); experiment: ATG_ERRa_TRANS: Attagene TRANS-FACTORIAL HepG2 Assay for human Estrogen-Related Receptor alpha (ERRa) (AID 2282971; active means hit-call score of the fitted dose curve at least 0.9, where 1 is the maximum); details: HepG2 Attagene TRANS reporter, ERRa transactivation
Steroid hormone receptor ERR1 (Homo sapiens), sequence (P11474 whole entry, looked up, the tested form may be a part): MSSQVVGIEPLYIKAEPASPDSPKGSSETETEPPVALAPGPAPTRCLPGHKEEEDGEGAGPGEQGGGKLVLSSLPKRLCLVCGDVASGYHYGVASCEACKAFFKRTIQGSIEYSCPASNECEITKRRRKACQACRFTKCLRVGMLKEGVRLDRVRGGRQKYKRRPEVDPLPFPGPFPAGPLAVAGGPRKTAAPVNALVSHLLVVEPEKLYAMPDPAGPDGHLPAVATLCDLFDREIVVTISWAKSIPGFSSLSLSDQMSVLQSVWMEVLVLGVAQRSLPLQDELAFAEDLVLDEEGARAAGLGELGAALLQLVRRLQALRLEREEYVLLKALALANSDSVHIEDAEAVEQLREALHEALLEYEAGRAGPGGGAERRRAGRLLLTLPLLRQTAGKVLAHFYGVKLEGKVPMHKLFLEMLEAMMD
Method in brief: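 HepG2 cells transiently transfected with GAL4-UAS reporter units and chimeric NR-Gal4 constructs; after 24 hour compound incubation, reporter mRNA quantified by RT-PCR, fluorescent labelling and capillary electrophoresis, gain of signal versus DMSO.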

[16] = ATG_GAL4_TRANS: Attagene TRANS-FACTORIAL HepG2 Assay for GAL4 (Internal Marker) (AID 2282976; active means hit-call score of the fitted dose curve at least 0.9, where 1 is the maximum); details: HepG2 Attagene TRANS GAL4 internal marker reporter
Method in brief: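 Background-control readout: GAL4-UAS reporter transcript in transiently transfected HepG2 cells after 24 h compound exposure. Measured by RT-PCR, 6-FAM primer extension, HpaI digest and capillary electrophoresis; gain-of-signal fit versus DMSO.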

[17] = ATG_PPRE_CIS: Attagene CIS-FACTORIAL HepG2 Assay for human Peroxisome Proliferator-activated Response Element (PPRE) (AID 2282958); details: HepG2 PPRE cis-element reporter, Attagene transcription factor profiling; actives raise or lower the signal
Method in brief: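 Transcript-level reporter induction in transfected HepG2 cells after 24 h chemical exposure, quantified by fluorescence from RT-PCR products separated by capillary electrophoresis.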

[18] = ATG_VDRE_CIS: Attagene CIS-FACTORIAL HepG2 Assay for human Vitamin D Receptor Element (VDRE) (AID 2282968); details: HepG2 VDRE cis-reporter transcription, actives raise or lower the signal
Method in brief: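 Transfected HepG2 reporter cells, chemical treatment 24 h. RNA isolated, cDNA amplified with reporter-specific primers, products analysed by capillary electrophoresis. Endpoint fitted in both directions versus DMSO.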

Row | Structure (SMILES) | outcome [1] | outcome [2] | outcome [3] | outcome [4] | outcome [5] | outcome [6] | outcome [7] | outcome [8] | outcome [9] | outcome [10] | outcome [11] | outcome [12] | outcome [13] | outcome [14] | outcome [15] | outcome [16] | outcome [17] | outcome [18] | AC50 [13]
1 | FC(F)(F)c1ccc(Cl)c(Cl)c1 | inactive | inactive | inactive | inactive | inactive | inactive | inactive | inactive | inactive | inactive | inactive | inactive | – | – | – | – | – | – | –
2 | CC(O)CN (stereo unspecified) | inactive | inactive | inactive | inactive | inactive | inactive | – | inactive | inactive | inactive | inactive | inactive | inactive | inactive | inactive | inactive | – | – | –
3 | OCCCO | inactive | – | inactive | inactive | inactive | inactive | inactive | inactive | inactive | – | inactive | – | – | – | – | inactive | inactive | inactive | –
4 | CCCCOCCOCCO | inactive | – | inactive | inactive | inactive | inactive | inactive | inactive | inactive | inactive | inactive | inactive | inactive | inactive | – | inactive | – | – | –
5 | Cc1ccncc1 | inactive | inactive | inactive | inactive | inactive | inactive | – | inactive | inactive | – | inactive | inactive | inactive | inactive | – | inactive | – | inactive | –
6 | CCCO | inactive | inactive | inactive | inactive | inactive | inactive | inactive | inactive | inactive | – | inactive | inactive | – | inactive | – | inactive | – | inactive | 85.4 µM (active)
7 | CC(C)(O)CCc1ccccc1 | inactive | – | inactive | inactive | inactive | inactive | inactive | inactive | – | inactive | inactive | – | – | inactive | – | – | inactive | inactive | –
8 | [Cu+] | inactive | – | inactive | inactive | inactive | inactive | inactive | inactive | inactive | inactive | inactive | – | inactive | inactive | – | – | – | – | –
9 | C=C(C)CCCC(C)CCO (stereo unspecified) | inactive | inactive | inactive | inactive | inactive | inactive | inactive | inactive | inactive | inactive | inactive | inactive | – | inactive | – | inactive | inactive | – | –
